In all, about 5,500 compounds went through this assay and about 2,000 (36%) were called active. Another 18% or so got no clear call; they are omitted. Rule as the data show it: active = normalized growth mostly below about 0.91 (no sharp cut-off); inconclusive = no clear call, values can overlap the other calls; inactive = mostly above about 0.92. This is one part of the list.
Test: chemical genetic growth profiling, strain panel (AID 1159580);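 also: tested at 20 µM; growth read once vehicle control cultures reached saturation at 30 °C; 1 = growth at the plate median or of vehicle wells; lower values mean less growth of the strain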
Settings: S. cerevisiae deletion strains, growth OD

Measured: normalized growth

COc1cc2c(cc1OC)-c1c(oc3c4c(ccc3c1=O)OC(C(C)C)C4)CO2 (stereo unspecified)
inactive: locus YAL013W, strain DEP1, stronger effect = lower value 1.01 | locus YBR021W, strain FUR4, stronger effect = lower value 1.06 | locus YBR229C, strain ROT2, stronger effect = lower value 1.01 | locus YCL029C, strain bik1, stronger effect = lower value 0.99 | locus YDL035C, strain GPR1, stronger effect = lower value 1.05 | locus YDL074C, strain BRE1, stronger effect = lower value 1.06 | locus YDL101C, strain DUN1, stronger effect = lower value 0.981 | locus YDL134C, strain PPH21, stronger effect = lower value 0.983 | locus YDL185W, strain tfp1, stronger effect = lower value 0.942 | locus YDL192W, strain arf1, stronger effect = lower value 1.01 | locus YDR101C, strain arx1, stronger effect = lower value 1.04 | locus YDR162C, strain NBP2, stronger effect = lower value 0.978 | locus YDR318W, strain mcm21, stronger effect = lower value 0.973 | locus YDR388W, stronger effect = lower value 0.982 | locus YDR502C, strain sam2, stronger effect = lower value 0.978 | locus YER110C, stronger effect = lower value 0.989 | locus YER155C, strain BEM2, stronger effect = lower value 0.997 | locus YER167W, strain BCK2, stronger effect = lower value 1.01 | locus YGL078C, strain dbp3, stronger effect = lower value 0.938 | locus YGL086W, strain mad1, stronger effect = lower value 0.983 | locus YGL248W, strain PDE1, stronger effect = lower value 0.988 | locus YGR078C, strain PAC10, stronger effect = lower value 0.982 | locus YGR135W, strain pre9, stronger effect = lower value 0.923 | locus YGR252W, strain gcn5, stronger effect = lower value 1.03 | locus YHR079C, strain IRE1 (second series), stronger effect = lower value 0.969 | locus YHR094C, strain hxt1, stronger effect = lower value 0.979 | locus YHR129C, strain ARP1, stronger effect = lower value 1 | locus YHR200W, strain rpn10, stronger effect = lower value 0.985 | locus YIL066C, strain RNR3, stronger effect = lower value 1.03 | locus YIL073C, strain SPO22, stronger effect = lower value 0.942 | locus YIL125W, strain kgd1, stronger effect = lower value 0.984 | locus YIR030C, strain dcg1, stronger effect = lower value 0.968 | locus YJL095W, strain BCK1, stronger effect = lower value 0.965 | locus YJL134W, strain LCB3, stronger effect = lower value 1 | locus YJL168C, strain set2, stronger effect = lower value 0.979 | locus YJL187C, strain SWE1 (second series), stronger effect = lower value 0.974 | locus YJR075W, strain HOC1, stronger effect = lower value 0.971 | locus YKL009W, strain mrt4, stronger effect = lower value 1.02 | locus YKL068W, stronger effect = lower value 0.98 | locus YKL085W, strain MDH1 (second series), stronger effect = lower value 0.973 | locus YKL085W, strain MDH1, stronger effect = lower value 0.973 | locus YKL190W, strain CNB1, stronger effect = lower value 0.992 | locus YKR001C, strain vps1, stronger effect = lower value 1.01 | locus YLR039C, strain RIC1, stronger effect = lower value 0.998 | locus YLR058C, strain SHM2, stronger effect = lower value 1 | locus YLR102C, strain apc9, stronger effect = lower value 0.988 | locus YLR268W, strain sec22, stronger effect = lower value 1.04 | locus YLR330W, strain CHS5, stronger effect = lower value 0.998 | locus YLR342W, strain FKS1 (second series), stronger effect = lower value 1.1 | locus YLR371W, strain rom2, stronger effect = lower value 0.982 | locus YLR418C, strain cdc73, stronger effect = lower value 0.981 | locus YML016C, strain PPZ1, stronger effect = lower value 0.989 | locus YML032C, strain rad52, stronger effect = lower value 1.01 | locus YML124C, strain tub3, stronger effect = lower value 0.971 | locus YMR078C, strain ctf18, stronger effect = lower value 0.962 | locus YMR223W, strain ubp8, stronger effect = lower value 0.979 | locus YMR263W, strain SAP30, stronger effect = lower value 0.984 | locus YMR307W, strain GAS1, stronger effect = lower value 1.15 | locus YNL067W, strain RPL9B, stronger effect = lower value 0.964 | locus YNL153C, strain GIM3, stronger effect = lower value 0.963 | locus YNL233W, strain BNI4, stronger effect = lower value 0.984 | locus YNL250W, strain rad50, stronger effect = lower value 0.93 | locus YNL271C, strain bni1, stronger effect = lower value 0.958 | locus YNL298W, strain CLA4, stronger effect = lower value 0.979 | locus YNL307C, strain MCK1, stronger effect = lower value 0.985 | locus YNR052C, strain pop2, stronger effect = lower value 0.962 | locus YOL006C, strain TOP1, stronger effect = lower value 1.17 | locus YOL012C, strain htz1 0.827 | locus YOL147C, strain pex11, stronger effect = lower value 0.973 | locus YOR061W, strain CKA2, stronger effect = lower value 1.02 | locus YOR069W, strain VPS5, stronger effect = lower value 0.996 | locus YOR136W, strain idh2, stronger effect = lower value 0.965 | locus YOR144C, strain elg1, stronger effect = lower value 1 | locus YOR184W, strain ser1, stronger effect = lower value 1.08 | locus YOR316C, strain cot1, stronger effect = lower value 0.97 | locus YPL241C, strain CIN2, stronger effect = lower value 0.986 | locus YPR119W, strain clb2, stronger effect = lower value 0.966 | locus YPR141C, strain kar3, stronger effect = lower value 0.954 | locus YPR163C, strain tif3, stronger effect = lower value 0.988 | locus YPR167C, strain met16, stronger effect = lower value 0.973 | strain wtn01, stronger effect = lower value 1.03
